# Rows were chosen to be rich in hits. Some 9.3% of all compounds tested hit in one or more screens of this group.
# FMDV antiviral – High Throughput Screening for Foot and Mouth Disease Virus Antivirals; hit rate 1.2% among 410,000; AID 1159524, 2015; FMDV antiviral cell-based qHTS; Potency, µM (doses to about 57.9 µM), without a hit: top-dose activity change, negative = inhibition, hits mostly inhibitors; calls by dose curve; tested in HEK293T cells; further: read-out not given here; potency means the concentration at half of the fitted maximal effect; nearly all actives have a fitted effect of over 45% in size
# HCMV inh – qHTS Assay for inhibitors of the human cytomegalovirus (HCMV) | hit rate 4.5% among 410,000 | activity change, negative = inhibition, % at 57.5 µM | HFF cells, HCMV-luciferase reporter, 72 h; hits give low values; in the data active means activity change below about -60%; inconclusive means no clear call, values can overlap the other calls; inactive means above about -39%
#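 Compounds were evaluated in HFFs infected with an HCMV luciferase reporter virus (MOI 1 PFU/cell). Luciferase in lysates collected 72 h post infection served as the replication measure.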
# Sm TGR inh – qHTS Assay for the Inhibitors of Schistosoma Mansoni Peroxiredoxins; Schistosoma mansoni thioredoxin glutathione reductase (TGR), Q962Y6; purified TGR, DTNB reduction, TNB absorbance 405 nm; Potency, µM (titrated, usually from 114 µM), for inactives: at the top dose activity change, negative = inhibition, actives largely listed as inhibitors; hit rate 3% among 360,000; AID 485364, 2010; further: potency means the concentration at half of the fitted maximal effect; nearly all actives have a fitted effect of over 60% in size
#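 TGR 20 nM + NADPH 100 uM (dispensed conc.), cpd preinc 15 min RT; start with NADPH (500 uM addition) then DTNB (15 mM addition). Kinetic TNB absorbance, 405 nm filter. Four-parameter Hill fit across titration.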
# VACV mCherry inh – qHTS for Stage-Specific Inhibitors of Vaccinia Orthopoxvirus: mCherry Reporter Primary qHTS | Vaccinia virus mCherry reporter infection, fluorescence | Potency, µM (highest dose often 36.5 µM), without a hit: top-dose activity change, negative = inhibition, actives largely listed as inhibitors | hit rate 0.63% among 310,000; calls by dose curve; tested in A549 cells; further: potency means the concentration at half of the fitted maximal effect; nearly all actives have a fitted effect of over 35% in size
# Vaccinia Venus – qHTS for Stage-Specific Inhibitors of Vaccinia Orthopoxvirus: Venus Reporter Primary qHTS. hit rate 0.46% among 330,000. AID 720580, 2013. Potency, µM (titrated, usually from 36.5 µM), for inactives: at the top dose activity change, negative = inhibition, actives largely listed as inhibitors. Vaccinia virus Venus reporter expression, fluorescence; calls by dose curve; tested in A549 cells; further: potency means the concentration at half of the fitted maximal effect; nearly all actives have a fitted effect of over 30% in size
# HCV inh – qHTS Assay for Inhibitors of Hepatitis C Virus (HCV); Potency, µM (top dose mostly 41.8 µM), for inactives: top-dose activity change, negative = inhibition, usual class: inhibitors; hit rate 3.4% among 340,000; Huh7.5.1 HCVcc-Cre infection, luciferase reporter, 44 h; further: potency means the concentration at half of the fitted maximal effect
#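 Whole-lifecycle infectious HCVcc-Cre system; cells 1,000/well, compound then virus (~0.5 moi) added 4 h after plating, 44 h culture. Luciferase read 15 sec following 15 min substrate incubation, room temp.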
# * hit, by the source's call; i = inactive; ? = inconclusive; . = no result given; [ ] = another dose, or the depositor's remark. Unless noted, the call rests on the fitted dose curve; in most records, active means well fitted curve in the direction sought with a large enough effect; inconclusive means small, poorly fitted or top-dose-only effect, or another doubt; inactive means no such curve, though single readings can be large; an effect the other way counts as inactive or inconclusive. On the % scale 0 is the no-effect control and ±100 the full control effect.
SMILES,FMDV antiviral,HCMV inh,Sm TGR inh,VACV mCherry inh,Vaccinia Venus,HCV inh
C[C@@H]1CN([C@@H](C)CO)C(=O)CCCn2cc(nn2)CO[C@H]1CN(C)S(=O)(=O)c1ccccc1,-1%,-9,.,-17%,-10%,.
CC(=O)c1ccc(OCCCC(=O)N2CCN(S(=O)(=O)c3ccc(C(C)C)cc3)CC2)cc1,?,?,6%,-5%,-21%,10µM*
O=C(NCC1(c2ccccc2)CCCC1)c1ccccc1,-18%,?,4%,.,.,-2%
Cc1nc(-c2ccc(NC(=O)Cc3ccccc3)cc2)cs1,78%,29,-10%,i,-10%,-4%
COc1cc2ccc(C=O)cc2cc1OC,-1%,-27,.,i,-14%,.
CC1CCN(CCOCCOc2ccccc2-c2ccccc2)CC1,-12%,?,-6%,-10%,-14%,?
CCN1Cc2c(/C=C/c3ccccc3)nc3ccc(OC)cc3c2N(c2cccc(Cl)c2)C1,40µM*,-102*,40µM*,?,?,18µM*
COC(=O)Cc1[nH]n(-c2nc3ccccc3s2)c(=O)c1C(C)=Nc1ccc(Cl)cc1,1µM*,19,-9%,.,.,-2%
COc1cc2c(cc1NC(=O)Nc1ccc(F)cc1)oc1ccccc12,-5%,-66*,-8%,-21%,-18%,?
CN(Cc1ccc(Cl)cc1)C(=O)CCl,25µM*,-64*,1.8µM*,.,.,?
OCCOCCNc1ncnc2c1cnn2-c1ccccc1,21%,211,3%,-3%,-9%,34%
Cc1ccccc1N1CC(c2nc3ccccc3n2Cc2ccc(Br)cc2)CC1=O (configuration not stated),0%,-78*,0%,-12%,-21%,.
CCC(=O)Nc1ccc(SC#N)cc1C,.,7,10%,i,-15%,2%
C=CCN1C(=O)NC(=O)/C(=C/C=C/c2ccccc2)C1=O,?,-112*,10µM*,-13%,21%,21%
COc1cc(OC)cc(-c2cc3cc(F)ccc3cn2)c1,20%,47,.,?,-17%,?
COC(=O)c1cccc(NC(=O)CC2C(=O)NCCN2C(=O)Nc2ccccc2)c1 (configuration not stated),-7%,6,0%,-13%,-18%,1%
COc1ccc(OC)c(-n2cnc3cc(C(=O)NCCc4ccccc4)ccc32)c1,32%,22,8%,-3%,-13%,.
Cc1ccc2oc3c(c(=O)c2c1)C(c1cccc(O)c1)N(Cc1ccccc1Cl)C3=O (configuration not stated),21%,-74*,-5%,-8%,-4%,.
Cn1c(/C=C/c2ccc([N+](=O)[O-])o2)nc2ccccc2c1=O,25µM*,.,?,4.5µM*,?,2µM*
CCOC(=O)N1CCN(C(=O)CS(=O)Cc2nc(-c3ccc(OC)c(OC)c3)oc2C)CC1 (configuration not stated),-11%,-17,45µM*,.,.,-12%
COc1ccc(C(=O)Nc2ccc(NC(=O)c3ccccn3)cn2)cc1,4%,-32,0%,-23%,-6%,-20%
COc1ccc(NC(=O)NNC(=O)c2cc3ccccc3cc2O)cc1,3%,-25,2%,.,.,1%
CCC(=O)Nc1ccc(NC(=O)CSc2nc3c(c(=O)n(C)c(=O)n3C)n2CC)cc1,-3%,-8,-30%,i,-5%,-7%
CCOC(=O)COc1ccc(C)cc1C(=O)c1ccn2nc(-c3ccc(F)cc3)cc2n1,-9%,-6,-1%,-19%,-18%,.
C/C(=N\Nc1ccc(S(=O)(=O)N2CCOCC2)cc1[N+](=O)[O-])C(C)C,-21%,?,40µM*,-8%,-1%,?
SMILES,FMDV antiviral,HCMV inh,Sm TGR inh,VACV mCherry inh,Vaccinia Venus,HCV inh
COc1ccc(C(=O)/C=C/c2cc(OC)c(O)c(OC)c2)c(F)c1,?,-96*,50µM*,?,178%,13µM*
Cc1cccc(C(=O)NC2CCN(C(=O)NCc3ccccc3)CC2)c1,-2%,-5,11µM*,0%,-6%,1%
Cn1c(=O)c2ccccc2n(CC(=O)NC2CCCC2)c1=O,2%,-6,-10%,-21%,-8%,0%
Nc1nonc1C(=O)NCCNCc1cc(Br)ccc1OCc1ccccc1F,?,-62*,-3%,.,.,10µM*
Cc1coc2c(C)c3oc(=O)c(CCC(=O)NCCN4CCOCC4)c(C)c3cc12,-14%,-12,-15%,5%,1%,?
NS(=O)(=O)c1ccc(NC(=O)CCC(=O)c2cccs2)cc1,-3%,19,-13%,.,.,12%
Cc1ccc(C)c(Nc2nc(-c3ccncc3)nc3ccccc23)c1,?,-2,-10%,.,.,11µM*
CSc1nnc(N(CCC#N)CCC#N)s1,-20%,12,-4%,-11%,2%,4%
COc1ccccc1-n1cnc2cc(C(=O)NCCCN3CCOCC3)ccc21,-20%,3,-9%,.,-16%,-7%
CC(=O)O[C@H]1C[C@@H]2OC3C=C(C)CCC3(C)[C@@]1(C)[C@@]21CO1 (some centres not stated),.,-98*,.,.,.,.
O=C(O)COc1ccc2c3c(c(=O)oc2c1)CCCC3,-7%,-80*,.,i,0%,0%
CC(C)c1ccc(NC(=O)C2CCN(S(=O)(=O)c3cccc4nsnc34)CC2)cc1,0%,-29,5%,i,-9%,.
Cc1ccc(NS(=O)(=O)c2ccc3c(c2)CC(C)N3C(=O)C2CCC2)cc1Cl (configuration not stated),12%,-76*,0%,-31%,-21%,.
Cc1ccc(OCC(=O)NNC(=O)Cn2c(=O)cnc3ccccc32)cc1,7%,-97*,-3%,-12%,-2%,-9%
COc1ccccc1C(OC(=O)c1ccco1)C(=O)NC(C)(C)C (configuration not stated),-3%,-82*,-14%,.,.,6%
CN(Cc1ccco1)C(=O)CCc1nc2sc3c(c2c(=O)[nH]1)CCCC3,-24%,.,-10%,.,.,5%
Cc1cc(O)c(C(C[N+](=O)[O-])c2ccc(Cl)cc2)c(=O)o1 (configuration not stated),-19%,-16,?,i,-9%,5%
Cc1cccc2cc(-c3nc4ccc(C(=O)O)cc4[nH]3)c(=O)oc12,7.9µM*,.,14%,i,-9%,1%
COc1ccc(CCN(Cc2nc3ccccc3c(=O)[nH]2)C(=O)c2ccco2)cc1,-4%,40,-14%,-7%,1%,5%
